HEK293 viab = GF-AFC viability counterscreen for inhibitors of alpha-synuclein gene (SNCA) expression. HEK-293-SNCA-luc viability, GF-AFC fluorescence, 24 h. Potency, µM (series often up to 57.1 µM), inactives show at the top dose activity change, negative = cytotoxicity, most hits filed as cytotoxic. 0.12% of 150,000 active. AID 1671193, 2021;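 also: potency is read from the fitted curve at half-maximal effect; 0% = DMSO-treated cells and -100% = medium-only wells without cells; nearly all actives have a fitted effect of over 30% in size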
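HEK-293-SNCA-luc cells (1500/well) plated 24 h, then exposed 24 h to a dilution series; GF-AFC added 30 min at 37C, fluorescence 405/540 nm; normalised to medium-only and DMSO wells, Hill fit.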
SNCA expr inhib = Primary qHTS assay for inhibitors of alpha-synuclein gene (SNCA) expression; HEK-293 SNCA-luciferase knock-in, luminescence, 24 h; Potency, µM (series often up to 57.2 µM), for inactives: top-dose activity change, negative = inhibition, actives largely listed as inhibitors; 0.17% of 140,000 active; AID 1671194, 2021;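 also: potency is read from the fitted curve at half-maximal effect; plate controls were DMSO cells for no effect and cell-free wells for full effect; nearly all actives have a fitted effect of over 45% in size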
IP6K1 inhibitor = Primary qHTS assay for small molecule inhibitors of Inositol hexaphosphate kinase 1 (IP6K1); IP6K1 kinase, ADP-Glo luminescence, 2 h; stronger effect = lower value; activity change, % (series mostly up to about 58 µM); 0.81% of 140,000 active; in the data active = activity change below about -25%; also: % is scaled to controls: 0 for no effect and ±100 for the full control effect
Target sequence (Q92551 whole entry, looked up): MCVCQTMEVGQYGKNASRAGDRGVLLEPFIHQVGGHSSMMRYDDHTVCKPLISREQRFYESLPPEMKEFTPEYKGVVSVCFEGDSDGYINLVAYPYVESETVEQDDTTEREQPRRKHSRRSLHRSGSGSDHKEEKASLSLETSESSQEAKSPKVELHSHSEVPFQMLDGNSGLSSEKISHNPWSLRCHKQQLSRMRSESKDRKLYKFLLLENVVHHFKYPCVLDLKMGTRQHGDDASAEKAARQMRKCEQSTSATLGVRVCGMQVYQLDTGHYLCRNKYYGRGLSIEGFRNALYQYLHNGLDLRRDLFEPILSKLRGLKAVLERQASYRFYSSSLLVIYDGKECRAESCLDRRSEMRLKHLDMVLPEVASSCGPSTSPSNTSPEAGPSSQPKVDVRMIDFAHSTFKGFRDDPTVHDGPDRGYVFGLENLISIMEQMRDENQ
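ADP-Glo luminescence measures ADP made by human IP6K1 during a 2 h RT reaction with ATP/IP6 (mix at 1.3 mM/130 uM); top library doses 57.5 and 19.1 uM final.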
KDM5B inhibitor = Primary screen for KDM5B Histone Demethylases FDH-coupled qHTS. Lysine-specific demethylase 5B (Homo sapiens), Q9UGL1. KDM5B demethylase, FDH-coupled NADH fluorescence (FDH is formaldehyde dehydrogenase). Potency, µM (top dose mostly 57.7 µM), usual class: inhibitors. 2.6% of 220,000 active; also: potency is read from the fitted curve at half-maximal effect; 0% is about no effect; nearly all actives have a fitted effect of over 70% in size
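qHTS format, multiple compound concentrations. Buffer 50 mM HEPES pH 7.5/0.01% Tween-20; 200 nM KDM5BΔAP final; 10 min compound preincubation; substrate-mix levels 12.5 µM peptide, 25 µM α-KG, 0.25 mM NAD⁺; 30 min RT; ΔRFU.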
The depositor's hits bear a star; i = inactive; ? = inconclusive; / = no result given; ! = a repeat was not active; [ ] = another dose, or the depositor's remark. A selection: hits, their analogues and other compounds. The true share with any hit is near 2.8%. Unless noted, calls follow the shape of the dose curve; as a rule, active = well fitted curve in the direction sought with a large enough effect; inconclusive = small, poorly fitted or top-dose-only effect, or another doubt; inactive = no such curve, though single readings can be large; an effect the other way counts as inactive or inconclusive.

SMILES | HEK293 viab | SNCA expr inhib | IP6K1 inhibitor | KDM5B inhibitor
Cc1ccccc1C(=O)n1nc(-c2cccnc2)nc1NCc1ccccc1 | 0.5% | -3.0% | 20.2 | i
C=CCn1cc2c3c(cccc31)[C@H](CC(C)C)N[C@H](C(=O)N1CCOCC1)C2 | -1.6%[87.6 µM] | 13.6%[87.6 µM] | 3.7 | 31.6µM*
CC1(C)CC(=O)C2=C(C1)OC(N)=C(C#N)C2c1cccc(Oc2ccccc2)c1 (stereo not drawn) | / | / | / | i
CN(C)c1cccc(-c2cnc(Nc3cccc(N[S+](C)(=O)[O-])c3)c3c2CCO3)c1 | ? | -21.0%[87.6 µM] | -9.5 | ?
Cc1nc(NC(=O)c2cc(F)ccc2Br)sc1C | / | / | / | i
O=C(Nc1cccnc1)c1nc2c(o1)CCN(Cc1cccc(O)c1)CC2 | 1.2%[87.6 µM] | 44.6%[87.6 µM] | 1.0 | i
O=C(c1ccc2oc(-c3ccc(C(F)(F)F)cc3)nc2c1)N1CCOCC1 | 3.7% | 46.9% | 0.6 | i
CCN(CC)S(=O)(=O)c1ccc(-c2nc(C)ccc2OC)cc1 | 3.2% | 9.7% | 4.5 | ?
CC(=O)Nc1cccc(-c2ccc3c(n2)c(=O)ncn3Cc2ccccc2)c1 | 5.0%[87.6 µM] | -5.6%[87.6 µM] | 9.7 | i
CC(C)(C)c1nc2cc(NC(=O)Cc3ccc([N+](=O)[O-])cc3)ccc2o1 | / | / | / | i
Fc1ccc(-n2cc(CCCCN3CCC4(CC3)OCc3ccccc34)c3ccccc32)cc1 | 18.9µM* | / | 20.7 | /
COc1ccc(NC(=O)N2CCc3c(C(=O)NCCCN4CCCC4=O)cccc32)cc1 | 15.6% | 10µM* | 5.3 | i
Cc1ccc(NC(=O)[C@H](Cc2ccccc2)NC(=O)OC(C)(C)C)cc1 | / | / | / | i
CCn1cc(C(=O)N2CCCC(C(=O)Nc3cccc(-c4cc5ccccc5[nH]4)c3)C2)cn1 (stereo not drawn) | -10.1% | -13.1% | 28.3 | 28.2µM*
CC(Cc1ccc(Br)cc1)NC(=O)C1CCCC1 (stereo not drawn) | / | / | / | i
O=C(NCc1ccc(Cl)cc1)c1cc2n(n1)CC(c1ccc3c(c1)OCO3)OC2 (stereo not drawn) | ? | ? | -2.1 | 28.2µM*
CC(=O)c1cn(CC(=O)N2CCCCCC2)c2ccccc12 | / | / | / | i
CCN1CC(C(=O)N2CCN(CCOc3ccccc3)CC2)CC1=O (stereo not drawn) | -6.2% | 18.4% | -6.7 | 25.1µM*
Cc1nn2c(c1-c1ccnn1C(C)C)N(Cc1cccc(C#N)c1)CCC2 | ? | 2.82µM* | 12.0 | ?
Cc1cnc(NC(=O)c2ccc3c(c2)OCCN(CCC(F)(F)F)C3)s1 | -11.3%[87.6 µM] | 71.0%[87.6 µM] | -4.0 | i
COc1ccc(-c2ccc3nnc(CNC(=O)c4ccc(OC)cc4C)n3n2)cc1 | -6.3% | -12.8% | 13.1 | 28.2µM*
c1cncc(Nc2cc3c(cn2)CN(Cc2ccsc2)CCN3)c1 | -25.9%[87.6 µM] | 65.9%[87.6 µM] | -16.6 | i
COc1cccc(-c2ccc(CN3CCCC(c4nc5ccc(C)cc5c(=O)[nH]4)C3)cc2)c1 (stereo not drawn) | -20.6% | ? | -0.8 | 35.5µM*!
COCCNC(=O)c1ccc(-c2ccc(N3CCCCC3)nc2)cc1 | 8.8% | 79.0% | 13.2 | 12.6µM*
O=C(Cn1ccn2nc3c(c2c1=O)CCCCC3)Nc1ccccc1C(F)(F)F | -7.9% | 16.6% | -1.0 | ?
SMILES | HEK293 viab | SNCA expr inhib | IP6K1 inhibitor | KDM5B inhibitor
O=C(NCc1ccco1)N1CCc2nc3cc(-c4ccccc4Cl)[nH]n3c(=O)c2C1 | -10.7% | ? | 0.0 | 14.1µM*
COc1ccc(-c2ccc3ncn(-c4ccc(F)cc4F)c(=O)c3n2)cc1OC | -12.9%[87.6 µM] | -13.5%[87.6 µM] | -3.6 | 39.8µM*
O=Cc1ccc(-c2cccc(Cl)c2)cc1 | 4.8%[87.6 µM] | -9.0%[87.6 µM] | -14.4 | 31.6µM*
COc1cc(CN(C(=O)c2ccc3c(c2)NC(=O)CS3)C2CC2)ccc1OC(F)F | / | / | / | i
CCc1c(C)sc(NC(=O)/C=C/c2c(F)cccc2Cl)c1C#N | / | / | / | i
COc1cc(OC)cc(C(=O)NC2CCN(c3cc(-c4cccs4)[nH]n3)C2)c1 (stereo not drawn) | ? | ? | -5.1 | 3.55µM*
COc1ccc2ncc(C#N)c(Nc3cc(OC)c(OC)c(OC)c3)c2c1 | / | / | / | i
Cc1ccc(S(=O)(=O)N2CCCC(CCC(=O)N3CCCCC3)C2)cc1 (stereo not drawn) | -14.5% | 0.3% | -0.3 | i
CCc1noc(-c2ccn3c(CNC(=O)c4cc(F)ccc4Cl)nnc3c2)n1 | -6.0% | 3.4% | 6.9 | 28.2µM*
O=C(Nc1ccc2c(N3CCCC3)ncnc2c1)c1ccc(Br)cc1 | ? | ? | 8.7 | ?
CCc1ccc(N2CC(c3noc(-c4cnccn4)n3)CC2=O)cc1 (stereo not drawn) | 4.2% | 3.0% | 28.9 | i
COc1ccc(C(=O)NC2CCN(Cc3cccc(-c4ccc(F)c(F)c4)c3)CC2)cc1 | -13.3% | ? | -7.1 | /
O=C(Cn1ccn2nc(-c3ccccc3)c(CO)c2c1=O)Nc1ccc(Cl)cc1 | 1.5% | -4.3% | 5.3 | 28.2µM*
O=C(Nc1ccc2c(c1)CCC2)c1cc2n(n1)CC(c1ccc(Cl)cc1)OC2 (stereo not drawn) | -1.6% | 34.0% | -5.7 | 31.6µM*
COC(=O)CNC(=O)c1cc(-c2ccc(Cl)cc2Cl)nc2c1cnn2C | 2.6% | 3.6% | -2.2 | 79.4µM*
O=C(NCCc1ccccc1)N1CC(Oc2ccccc2-c2nc(-c3ccccc3)no2)C1 | -25.2% | -1.5% | 16.5 | 25.1µM*
COCCN(C)C[C@@H]1CN(C(=O)c2cnc(SC)nc2)C[C@@H]1CO | -10.5% | -0.6% | 0.1 | i
Cn1ncc2c(N)nc(NC3CC(c4cc(=O)[nH]c(C5CC5)n4)C3)nc21 (stereo not drawn) | -1.9% | -4.1% | 8.2 | 20µM*
COc1cccc(-c2ccn[nH]2)c1 | / | / | / | i
O=C(NC1CCCCC1)c1ccc2nnc(C3CCCC3)n2c1 | -10.2%[87.6 µM] | 0.0%[87.6 µM] | 6.8 | /
CCCc1cc(=O)oc2c(C)c(OC(C)C(=O)NCc3ccncc3)ccc12 (stereo not drawn) | / | / | / | i
COCCNc1nc2c(S(=O)(=O)c3cc(C)ccc3C)nnn2c2ccccc12 | -2.7% | -1.5% | 8.8 | 79.4µM*
COc1ccc(-c2cc(C(=O)NCc3ccnc(N)c3)c3c(c2)ncn3C)cc1 | -6.0%[87.6 µM] | 8.4%[87.6 µM] | 0.7 | 39.8µM*
Cn1cnc2cc(-c3ccccc3)cc(C(=O)NCc3cccnc3)c21 | -10.3%[87.6 µM] | 14.9%[87.6 µM] | -1.5 | 31.6µM*
O=C(NCc1cccc(F)c1)c1nc2c(o1)CCN(Cc1cc(F)ccc1F)CC2 | -2.0%[87.6 µM] | -3.1%[87.6 µM] | 23.7 | 31.6µM*
O=S(=O)(NCc1csc(Br)c1)c1ccc(Br)s1 | / | / | / | i
